Results on 39 compounds are retold here after the supplement of paper PMC12669032.

Values joined by “and” are separate entries in the source; they are usually repeats but may differ in a detail not shown here. Equal values may be shown once. A number with no mark means an inactive call.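 The calls were made as follows: active = AUC reduced over 20% with Padj below 0.05 in at least 2 of 3 replicates; inactive = otherwise.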

The test has as its system Bacteroides dorei. As to the kind of experiment: growth AUC relative to DMSO control (median of replicates) (fraction); higher = more growth (less inhibition), active = hit call of the paper. Particulars: 20 µM; 24 h. Summed up:
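Gut bacterial monocultures were grown anaerobically at 37 °C in mGAM, starting at OD600 0.05, with 20 µM compound (1% DMSO) in round-bottom 96-well plates under pierced gas-permeable seals. OD600 was read hourly for 24 h. Area under the growth curve (minimum OD set to 0) was normalised to the plate median of DMSO controls, or to row and column medians on the industrial chemical plate. The value is the median of three biological replicates grown on separate days.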
As to `Nc1cc(Cl)cc(C(=O)O)c1Cl`, the “growth AUC” value is 1.04. Then `CCOP(=S)(OCC)Oc1cnccn1`, with 1.01. Then `O=C(O)C(F)(F)C(F)(F)C(F)(F)C(F)(F)C(F)(F)C(F)(F)C(F)(F)C(F)(F)F`, with 1.03. Next, `CCOP(=S)(OCC)SCSCC`: 0.969. Regarding `CCOCn1c(-c2ccc(Cl)cc2)c(C#N)c(Br)c1C(F)(F)F`, the “growth AUC” value was 0.945. Next, `CCS(=O)(=O)c1cccnc1S(=O)(=O)NC(=O)Nc1nc(OC)cc(OC)n1`: 0.993; `CCNc1nc(NC(C)C)nc(SC)n1`: 0.976. Then `CN1COCN(Cc2cnc(Cl)s2)/C1=N/[N+](=O)[O-]`, with 0.932. Then `COP(=S)(NC(C)C)Oc1ccccc1C(=O)OC(C)C` (centres undefined), with 0.942. In the case of `COC(=O)C(C)(Cl)Cl`, the “growth AUC” value was 1.02.

Regarding `CCCCOCN(C(=O)CCl)c1c(CC)cccc1CC`, the “growth AUC” value was 0.944. Then `CC1(C)C(C=C(Cl)Cl)C1C(=O)OC(C#N)c1ccc(F)c(Oc2ccccc2)c1` (mixture of isomers), with 0.995; and `CCOC(=O)CC(SP(=O)(OC)OC)C(=O)OCC` (centres undefined), with 0.919.

On to `CCNc1nc(Cl)nc(NC(C)C)n1`, for which the “growth AUC” value was 0.945.

On to `Cc1cccc(C)c1N`, for which the “growth AUC” value is 1.01. Next, `CN(C)C(=O)Nc1ccc(Cl)cc1`: 1.01; `CCCCNC(=O)n1c(NC(=O)OC)nc2ccccc21`: 1; `N#Cc1cc(I)c(O)c(I)c1`: 0.776.

In the case of `CCOP(=S)(OCC)Oc1cc(Cl)c(Br)cc1Cl`, the “growth AUC” value was 1.02.

For `Cc1cnc(C2=NC(C)(C(C)C)C(=O)N2)c(C(=O)O)c1` (centres undefined), the “growth AUC” value is 1.02.

On to `CC1(C)CCC(Cc2ccc(Cl)cc2)C1(O)Cn1cncn1` (centres undefined), for which the “growth AUC” value was 0.98. Then `CCCN(CCC)c1c([N+](=O)[O-])cc(S(C)(=O)=O)cc1[N+](=O)[O-]`, with 0.937.

In the case of `Cc1occc1C(=O)Nc1ccccc1`, the “growth AUC” value was 1.04. Then `CCCOCC(=Nc1ccc(Cl)cc1C(F)(F)F)n1ccnc1`, with 0.982; and `Nc1cc(Cl)cc(Cl)c1`, with 1.03. Next, `O=C(O)COc1cc(Cl)c(Cl)cc1Cl`: 1.01; `Cc1cc(Cl)ccc1N=CN(C)C`: 1. Then `CNC(=O)Oc1cc(C)cc(C(C)C)c1`, with 0.973; and `CCOc1cc(Oc2ccc(C(F)(F)F)cc2Cl)ccc1[N+](=O)[O-]`, with 0.917. With `O=[N+]([O-])c1c(Cl)c(Cl)c(Cl)c(Cl)c1Cl`, the “growth AUC” value was 0.972. With `CC(Cc1ccc(C(C)(C)C)cc1)CN1CCCCC1` (centres undefined), the “growth AUC” value is 1.01.

In the case of `CNC(=O)c1cc(C#N)cc(C)c1NC(=O)c1cc(Br)nn1-c1ncccc1Cl`, the “growth AUC” value is 1.01. Next, `O=P(Oc1ccccc1)(Oc1ccccc1)Oc1ccccc1`: 0.96. Then `CC(=NC#N)N(C)Cc1ccc(Cl)nc1`, with 0.993 and 1.01; and `CO/N=C(/C1=NOCCO1)c1ccccc1Oc1ncnc(Oc2ccccc2Cl)c1F`, with 0.938; and `Cc1ccn2nc(S(=O)(=O)Nc3c(F)cccc3F)nc2n1`, with 0.957. Then `N#Cc1c(Cl)c(Cl)c(Cl)c(C#N)c1Cl`, with 0.931; and `C=CCC1=C(C)C(OC(=O)[C@@H]2[C@@H](C=C(C)C)C2(C)C)CC1=O` (some centres undefined), with 1.05. `O=C(O)CNCP(=O)(O)O`: the “growth AUC” value was 0.981.
